Assay [1] is described as follows: qHTS Assay for Lipid Storage Modulators (AID 1519; calls by dose curve; on activity change, negative = inhibition: on the % scale 0 is the no-effect control and ±100 the full control effect). To be noted: Drosophila S3 cells, BODIPY lipid droplet/cell ratio, laser cytometry, cells loaded with oleic acid. The gist of the method:
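Cells seeded at 5,000 per well were treated with compounds over a concentration series and loaded with oleic acid (400 uM, as added). Lipid droplet fluorescence (488 nm excitation, 500-530 nm channel) was read by laser-scanning cytometry and normalized to 20 uM Triacsin C.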
For orientation: Quantitative high-throughput screening tests each substance at several concentrations.

In assay [2] the target is DNA repair nuclease/redox regulator APEX1 (Homo sapiens) (UniProt P27695). The assay can be described thus: qHTS Validation Assay for Inhibitors of the Human Apurinic/apyrimidinic Endonuclease 1 (APE1) (AID 1705;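 further: TAMRA fluorescence gain over two minutes as APE1 cuts a quenched THF abasic duplex; on the % scale 0 is the no-effect control and ±100 the full control effect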). The gist of the method:
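Substrate: 50 nM final fluorophore/quencher THF-abasic duplex. Enzyme preincubated with compounds 15 min, RT. Progress derived from fluorescence difference, third minus first kinetic read.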

The nature of assay [3]: Counterscreen for APE1 Inhibitors: Fluorescent Dye Displacement Validation Assay (AID 1707).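 Further: plate controls were ThO with dsDNA and no compound for no effect and ThO without dsDNA for full effect.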 Summed up: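 ThO 250 nM + dsDNA 50 nM (THF abasic site, 5'-TAMRA), Tris-HCl pH7.5/50mM NaCl/2 mM MgCl2/0.01% Tween-20; compounds pin-transferred; ex 480/em 540 nm endpoint. Neutral = no compound; no-DNA ThO wells = negative control.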
A general note: Counterscreens check selectivity or assay interference.

The target in assay [4] is Alpha-galactosidase A (Homo sapiens) (UniProt P06280). Kind of assay: Counterscreen for Glucocerebrosidase Inhibitors: qHTS Assay for Human alpha-Galactosidase at pH 4.5 (AID 992). Further: 0% is about no effect. Summed up:
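Read-out is 4-methylumbelliferone fluorescence (365 nm excitation, 440 nm emission) after a pH 10 NaOH/glycine stop. Reactions held 2 nM enzyme and 80 uM substrate at pH 4.5 for 20 min at room temperature.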

In assay [5] the target is alpha-glucosidase (Oryza sativa, rice) (UniProt Q653V4). The assay can be described thus: Counterscreen for Glucocerebrosidase Inhibitors: qHTS Assay for Rice alpha-Glucosidase at pH 5.0 (AID 997).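 Further: 0% = full activity with enzyme and -100% = basal without enzyme.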 The gist of the method:
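Rice alpha-glucosidase (4 nM final) with 400 uM 4-methylumbelliferyl-alpha-D-glucopyranoside in citrate buffer pH 5.0, 20 min at room temperature, stopped at pH 10; fluorescence 365/440 nm, compounds 0.7 nM–77 uM, AC50 from Hill fits.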

Assay [6] is described as follows: Cell Viability - LYMP2-024 (AID 988).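 Further: plate controls were DMSO only for no effect and 92 µM tetraoctylammonium bromide for full effect; nearly all actives have a fitted effect of over 60% in size.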 The gist of the method: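 Human lymphoblastoid cells (2500/well) in complete medium were preincubated 5 hr at 37 C, then exposed to compounds for 24 hr at 37 C. Intracellular ATP was read by CellTiter-Glo luminescence; AC50 from Hill-equation fits of concentration-response data.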
The nature of assay [7]: Cell Viability - LYMP2-026 (AID 989). Further: on the % scale 0 is the no-effect control and ±100 the full control effect; nearly all actives have a fitted effect of over 50% in size. Summed up:
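Human lymphoblastoid cells (2500/well) in complete medium were preincubated 5 hr at 37 C, then exposed to compounds for 24 hr at 37 C. Cellular ATP was read by CellTiter-Glo luminescence; AC50 from Hill-equation fits of concentration-response data.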

Assay [8] can be described thus: Cell Viability - LYMP1-002 - Assay at 24 hr (AID 993). Further: on the % scale 0 is the no-effect control and ±100 the full control effect. The gist of the method:
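Human lymphoblastoid LYMP1-002 cells, 2500/well in complete medium, were treated with compounds for 24 h at 37 C; intracellular ATP was read by CellTiter-Glo luminescence. AC50 values came from Hill-equation fits of qHTS concentration-response data.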

Assay [9] in a line: Cell Viability - LYMP1-002 - Assay at 40 hr (AID 994).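 Further: 0% = DMSO only and full inhibition = 92 µM tetraoctylammonium bromide; nearly all actives have a fitted effect of over 60% in size.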 Summed up:
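Human lymphoblastoid cells, 2500/well in complete medium, were preincubated 5 hr at 37 C, then exposed to compounds for 40 hr at 37 C. Intracellular ATP was read by CellTiter-Glo luminescence after 30 min at room temperature; AC50 from Hill-equation fits.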

The mark [10] stands for this setting: measured here: cell count channel max response.
The mark [11] stands for this setting: measured here: lipid channel max response.

Where “and” joins values, the source holds several entries; their conditions need not be identical. Identical values can stand only once. Results filed as inconclusive are left out. Calls of active or inactive are those of the source. Unless noted, the call rests on the fitted dose curve; in most records, active means well fitted curve in the direction sought with a large enough effect; inconclusive means small, poorly fitted or top-dose-only effect, or another doubt; inactive means no such curve, though single readings can be large; an effect the other way counts as inactive or inconclusive.

Chain of Alpha-galactosidase A (Homo sapiens) (P06280 whole entry, looked up): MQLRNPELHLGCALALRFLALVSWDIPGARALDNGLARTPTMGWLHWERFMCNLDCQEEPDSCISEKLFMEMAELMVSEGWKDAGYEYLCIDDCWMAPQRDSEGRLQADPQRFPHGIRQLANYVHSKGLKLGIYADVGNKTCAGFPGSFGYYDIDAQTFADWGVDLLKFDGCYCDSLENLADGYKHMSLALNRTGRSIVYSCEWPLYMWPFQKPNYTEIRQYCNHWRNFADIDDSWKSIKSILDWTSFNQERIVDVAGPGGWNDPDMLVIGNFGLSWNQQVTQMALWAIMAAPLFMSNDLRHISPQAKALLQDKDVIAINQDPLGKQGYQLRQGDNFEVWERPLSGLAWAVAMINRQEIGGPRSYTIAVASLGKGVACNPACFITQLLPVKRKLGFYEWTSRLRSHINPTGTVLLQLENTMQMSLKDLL
Chain of DNA repair nuclease/redox regulator APEX1 (Homo sapiens) (P27695 whole entry, looked up): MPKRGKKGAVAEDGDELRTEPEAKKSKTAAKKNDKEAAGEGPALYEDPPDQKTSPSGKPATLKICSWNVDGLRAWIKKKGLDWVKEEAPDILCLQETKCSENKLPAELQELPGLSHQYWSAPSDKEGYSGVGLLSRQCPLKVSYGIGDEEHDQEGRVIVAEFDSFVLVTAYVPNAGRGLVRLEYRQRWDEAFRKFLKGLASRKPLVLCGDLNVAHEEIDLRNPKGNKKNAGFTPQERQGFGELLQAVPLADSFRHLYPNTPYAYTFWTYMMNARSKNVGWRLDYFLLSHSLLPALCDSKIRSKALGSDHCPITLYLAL

For the compound `CO[C@@]1(NC(=O)CSCC#N)C(=O)N2C(C(=O)O)=C(CSc3nnnn3C)CS[C@@H]21`, in [1] (at 57.5 µM (top of the series)), the activity change, negative = inhibition was 0.161% (inactive). Also, the max response was -28.1% in [1] (setting [10]) and -28.4% in [1] (setting [11]). Besides, the Potency entry in assay [2] was “inactive”. The result in [3] was inactive.
On to `COC(=O)C1=C(C)NC(C)=C(C(=O)OCCN(C)Cc2ccccc2)C1c1cccc([N+](=O)[O-])c1` (stereo not drawn), for which the activity change, negative = inhibition in assay [1] (at 57.5 µM (top of the series)) is 2.25% (inactive). Also, the max response in assay [1] (setting [10]) is -9.5%; in assay [1] (setting [11]) it was -7.38%. Also, in [2], the Potency entry was “inactive”. Also, in assay [3], the compound was called inactive.
`Cc1nc2sccn2c(=O)c1CCN1CCC(=C(c2ccc(F)cc2)c2ccc(F)cc2)CC1`: the compound was called inactive in [4], in [5] and in [3]. Also, in [1] (at 57.5 µM (top of the series)), the activity change, negative = inhibition was -1.04% (inactive). In addition, the max response came to 26.4% in assay [1] (setting [10]) and 25.6% in assay [1] (setting [11]). For the same compound, in assay [2], the Potency result was “inactive”.
On to `NC(=O)N1c2ccccc2C=Cc2ccccc21`, for which the Potency result in [6], in assay [9] and in [2] was “inactive” each time. The result in assay [7], in assay [4], in assay [8], in assay [5] and in assay [3] was inactive. Moreover, the activity change, negative = inhibition in [1] (at 25.7 µM (top of the series)) is -0.889% (inactive). In addition, the figures for the max response in assay [1] (setting [10]) and in [1] (setting [11]) were -0.817% and -5.44%, respectively.
As for `NCCCNCCSP(=O)(O)O`, the result in assay [4], in [5] and in assay [3] was inactive. Moreover, the activity change, negative = inhibition in [1] (at 57.5 µM (top of the series)) was 2.83% (inactive). Moreover, the results for the max response in [1] (setting [10]) and in assay [1] (setting [11]) were 11.3% and 15.5%, respectively. The Potency result in [2] was “inactive”.
Turning to `CN=C(NC#N)NCCSCc1nc[nH]c1C`, the Potency result in assay [6] and in assay [9] was “inactive” in each case. Besides, the result in assay [7], in assay [4], in [8], in assay [5] and in [3] was inactive. Moreover, in [1] (at 57.5 µM (top of the series)), the activity change, negative = inhibition is 0.49% (inactive) and 5% (inactive). Moreover, the max response in assay [1] (setting [10]) was 19.1% and 8.99%; in [1] (setting [11]), 19.5% and 21.3%.
Turning to `C=CCc1ccccc1OCC(O)CNC(C)C` (stereo not drawn), the activity change, negative = inhibition in assay [1] (at 57.5 µM (top of the series)) is 0.138% (inactive). For the same compound, the max response in assay [1] (setting [10]) turned out to be 11.7%; in assay [1] (setting [11]) it was 12.4%. For the same compound, the Potency entry in assay [2] was “inactive”. Besides, the result in [3] was inactive.
As for `Fc1ccc(C(c2ccc(F)cc2)N2CCN(C/C=C/c3ccccc3)CC2)cc1`, the activity change, negative = inhibition in assay [1] (at 57.5 µM (top of the series)) was -1.34% (inactive). The max response in assay [1] (setting [10]) is 15.3%; in assay [1] (setting [11]), 15.1%. Besides, the Potency entry in assay [2] is “inactive”. Further, the compound was classed as inactive in [3].
In the case of `C[N+](C)(C)CCOC(N)=O`, the compound was called inactive in [4], in [5] and in assay [3]. Besides, in assay [1] (at 25.7 µM (top of the series)), the activity change, negative = inhibition was 1.99% (inactive). In addition, the results for the max response in assay [1] (setting [10]) and in [1] (setting [11]) were 10.4% and 11.4%, respectively. Besides, in [2], the Potency entry is “inactive”.
With `c1cc(CN2CCCCC2)cc(OCCCNc2nc3ccccc3s2)c1`, the result in [4], in assay [5] and in assay [3] was inactive. For the same compound, the activity change, negative = inhibition in assay [1] (at 57.5 µM (top of the series)) is -4.93% (inactive). In addition, the max response in assay [1] (setting [10]) was 18.9%; in [1] (setting [11]) it was 13%. For the same compound, the Potency result in [2] is “inactive”.
In the case of `OCCN1CCN(CCCN2c3ccccc3C=Cc3ccccc32)CC1`, the outcome in assay [4], in assay [5] and in assay [3] was inactive. Moreover, the activity change, negative = inhibition in assay [1] (at 57.5 µM (top of the series)) was -1.21% (inactive). Besides, the max response in assay [1] (setting [10]) and in [1] (setting [11]) was 45.9% throughout. Also, the Potency result in assay [2] was “inactive”.
In the case of `CC(=O)Oc1cc(C(C)C)c(OCCN(C)C)cc1C`, the result in assay [4], in assay [5] and in assay [3] was inactive. Moreover, the activity change, negative = inhibition in assay [1] (at 25.7 µM (top of the series)) is -0.785% (inactive). Moreover, the max response in [1] (setting [10]) was -9.94%; in assay [1] (setting [11]), -5.49%. For the same compound, the Potency entry in assay [2] was “inactive”.

Values taken from PubChem BioAssay (NCATS).
